# Measured values reported in PubChem BioAssay.
# The source made the active and inactive calls.
# Experiments:
# [1] = optical density shifts of acrAB sulA E. coli – strain DRC41, OD650, 48 h, E. coli filamentation inducer project, primary screen (AID 1152); details: higher = more signal, called active from +8 up or from −8 down;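 further: E. coli MC1000 strain DRC41 lacking acrAB efflux pump and sulA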
# [2] = probe aLefty1 binding on compound microarray – biochemical, small-molecule microarray, 635/667 nm fluorescence, primary screen (AID 1153); details: higher = more signal;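 further: score merges spot fluorescence with signal-to-noise ratio from the scanned slide images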
# [3] = plasmodial surface anion channel blockers, osmotic lysis – cell-based, P. falciparum Indochina, OD700, 1 h, primary screen (AID 1154); details: P. falciparum Indochina infected RBC osmotic lysis, higher = more signal, called active from +8 up or from −8 down
# [4] = plasmodial surface anion channel blockers, osmotic lysis – cell-based, P. falciparum Indochina, OD700, 2 h, primary screen (AID 1155);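 further: lysis reports solute entry through the parasite surface anion channel PSAC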; details: P. falciparum Indochina infected erythrocytes, higher = more signal, called active from +8 up or from −8 down
# [5] = changes in parasitized red cell lysis, either direction – P. falciparum Indochina, OD700, 3 h, PSAC antagonist project, primary screen (AID 1156); details: P. falciparum-infected erythrocytes, osmotic lysis, higher = more signal, called active from +8 up or from −8 down
# [6] = plasmodial surface anion channel blockers, osmotic lysis – cell-based, P. falciparum Indochina, OD700, 18 h, primary screen (AID 1157); details: P. falciparum Indochina infected erythrocytes, osmotic lysis OD700, 18 h; higher = more signal, called active from +8 up or from −8 down
# [7] = S6 kinase pathway phospho-S6 level changes – cell-based, A549, cytoblot, luminescence, serum-stimulated, primary screen (AID 1158); details: 5 h, higher = more signal;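 further: serum-stimulated A549 lung adenocarcinoma cells; signal is phosphorylated S6 detected by cytoblot immunostaining with HRP secondary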
# [8] = target: NADPH oxidase 2 (Homo sapiens) (UniProt P04839); experiment: compounds shifting NOX2 Amplex Red fluorescence – cell-based, HEK293-NOX2, PMA-stimulated, NOX inhibitor project, primary screen (AID 1159); details: 45 min, higher = more signal, called active from +8 up or from −8 down; further: test concentration not given here
# NADPH oxidase 2 (Homo sapiens), sequence (P04839 whole entry, looked up): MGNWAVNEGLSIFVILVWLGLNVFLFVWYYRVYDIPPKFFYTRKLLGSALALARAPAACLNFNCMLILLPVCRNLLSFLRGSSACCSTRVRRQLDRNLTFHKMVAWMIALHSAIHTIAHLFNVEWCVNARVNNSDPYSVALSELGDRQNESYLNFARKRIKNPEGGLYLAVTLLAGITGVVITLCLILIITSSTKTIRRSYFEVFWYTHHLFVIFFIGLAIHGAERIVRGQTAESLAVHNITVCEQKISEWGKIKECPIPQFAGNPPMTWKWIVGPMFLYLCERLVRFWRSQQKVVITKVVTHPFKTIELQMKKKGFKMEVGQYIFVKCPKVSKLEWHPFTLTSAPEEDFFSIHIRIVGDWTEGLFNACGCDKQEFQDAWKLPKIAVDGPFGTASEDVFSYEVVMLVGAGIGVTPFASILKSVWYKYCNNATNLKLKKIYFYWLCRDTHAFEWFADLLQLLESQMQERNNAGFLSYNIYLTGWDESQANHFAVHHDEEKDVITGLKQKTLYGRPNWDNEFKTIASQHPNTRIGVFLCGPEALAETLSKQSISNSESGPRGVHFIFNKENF
# [9] = target: NADPH oxidase 4 (Homo sapiens) (UniProt Q9NPH5); experiment: compounds shifting NOX4 Amplex Red fluorescence – cell-based, HEK293-NOX4, tetracycline-induced, NOX inhibitor project, primary screen (AID 1160); details: HEK293-NOX4, Amplex Red H2O2 fluorescence, 45 min; higher = more signal, called active from +8 up or from −8 down
# NADPH oxidase 4 (Homo sapiens), sequence (Q9NPH5 whole entry, looked up): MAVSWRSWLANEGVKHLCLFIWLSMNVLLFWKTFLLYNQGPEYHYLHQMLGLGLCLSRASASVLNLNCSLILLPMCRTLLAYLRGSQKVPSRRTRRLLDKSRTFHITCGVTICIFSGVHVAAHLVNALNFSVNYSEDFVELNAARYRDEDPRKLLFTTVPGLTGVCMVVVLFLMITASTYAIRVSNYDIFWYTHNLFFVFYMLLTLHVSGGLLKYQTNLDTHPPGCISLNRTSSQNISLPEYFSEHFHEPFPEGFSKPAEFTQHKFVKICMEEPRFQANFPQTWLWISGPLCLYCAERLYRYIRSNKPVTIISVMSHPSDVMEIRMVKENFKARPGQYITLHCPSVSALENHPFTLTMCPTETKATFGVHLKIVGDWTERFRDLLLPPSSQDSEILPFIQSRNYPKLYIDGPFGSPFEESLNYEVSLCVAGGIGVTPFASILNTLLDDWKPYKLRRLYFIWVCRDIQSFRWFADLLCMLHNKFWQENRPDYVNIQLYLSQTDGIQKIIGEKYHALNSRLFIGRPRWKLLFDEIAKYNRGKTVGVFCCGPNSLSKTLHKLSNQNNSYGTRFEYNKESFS
# [10] = target: NADPH oxidase 5 (Homo sapiens) (UniProt Q96PH1); experiment: compounds shifting NOX5 Amplex Red fluorescence – cell-based, HEK293-NOX5, NOX inhibitor project, primary screen (AID 1161); details: HEK293-NOX5, ionomycin, 45 min, higher = more signal
# NADPH oxidase 5 (Homo sapiens), sequence (Q96PH1 whole entry, looked up): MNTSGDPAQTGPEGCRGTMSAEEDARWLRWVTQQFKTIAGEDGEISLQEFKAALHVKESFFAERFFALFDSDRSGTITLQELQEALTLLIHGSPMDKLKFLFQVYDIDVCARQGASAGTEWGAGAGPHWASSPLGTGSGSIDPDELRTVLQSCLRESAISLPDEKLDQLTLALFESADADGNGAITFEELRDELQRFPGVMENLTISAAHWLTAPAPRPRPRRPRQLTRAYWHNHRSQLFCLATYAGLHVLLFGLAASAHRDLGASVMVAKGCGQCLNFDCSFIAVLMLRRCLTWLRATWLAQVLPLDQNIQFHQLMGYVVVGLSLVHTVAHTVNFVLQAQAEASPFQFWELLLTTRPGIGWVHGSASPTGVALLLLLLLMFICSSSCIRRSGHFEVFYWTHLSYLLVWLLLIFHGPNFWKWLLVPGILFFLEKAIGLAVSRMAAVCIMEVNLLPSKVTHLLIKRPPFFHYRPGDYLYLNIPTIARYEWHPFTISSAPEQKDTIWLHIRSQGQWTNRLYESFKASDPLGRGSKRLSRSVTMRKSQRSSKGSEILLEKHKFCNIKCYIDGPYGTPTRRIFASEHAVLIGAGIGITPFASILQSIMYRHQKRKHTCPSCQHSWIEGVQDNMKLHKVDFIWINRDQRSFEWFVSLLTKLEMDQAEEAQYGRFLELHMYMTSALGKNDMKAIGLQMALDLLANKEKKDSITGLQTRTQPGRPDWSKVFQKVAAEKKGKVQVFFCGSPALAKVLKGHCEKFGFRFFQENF
# [11] = compound effects on lung adenocarcinoma cell viability – A549, calcein-AM fluorescence, 48 h, basal, profiling panel (AID 1162); details: higher = more signal; further: test concentration not given here
# [12] = compound effects on differentiated 3T3-L1 adipocyte viability – cell-based, 3T3-L1 adipocytes, calcein-AM fluorescence, 48 h, basal, profiling panel (AID 1163); details: 3T3-L1 adipocytes viability, higher = more signal; further: test concentration not given here
# [13] = compound effects on hepatocellular carcinoma cell viability – HepG2, calcein-AM fluorescence, 48 h, basal, profiling panel (AID 1164); details: higher = more signal; further: test concentration not given here
# [14] = compound effects on multiple myeloma cell viability – MM1S, calcein-AM fluorescence, 48 h, basal, profiling panel (AID 1165); details: higher = more signal;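 further: viability of MM1S multiple myeloma cells under basal unstimulated conditions; test concentration not given here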
# [15] = calcein-AM signal in unstimulated myeloma cells – cell-based, calcein-AM fluorescence, 48 h, PK04 Diversity Set, profiling panel (AID 1166); details: RPMI8226 myeloma viability, higher = more signal;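 further: cells grown under basal conditions without added stimulus; test concentration not given here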
# [16] = JC-1 mitochondrial signal, unstimulated HepG2 cells – cell-based, JC-1 fluorescence, 24 h, 100 nL compound, profiling panel (AID 1167); details: HepG2 mitochondrial potential, higher = more signal; further: test concentration not given here
# [17] = JC-1 mitochondrial signal, unstimulated adipocytes – cell-based, JC-1 fluorescence, 3T3-L1 adipocytes, 24 h, 100 nL compound, profiling panel (AID 1168); details: JC-1 mitochondrial fluorescence, higher = more signal, called active from +8 up or from −8 down; further: test concentration not given here
# [18] = JC-1 mitochondrial signal, unstimulated myeloma cells – cell-based, JC-1 fluorescence, RPMI8226, 24 h, 100 nL compound, profiling panel (AID 1169); details: JC-1 mitochondrial potential fluorescence, higher = more signal; further: test concentration not given here
# [19] = JC-1 mitochondrial signal, unstimulated MM1S myeloma – cell-based, JC-1 fluorescence, 24 h, 100 nL compound, profiling panel (AID 1170); details: MM1S mitochondrial potential, higher = more signal; further: test concentration not given here
# [20] = resazurin metabolic signal in A549 cells – cell-based, resazurin fluorescence, 24 h, PK04 Diversity Set, profiling panel (AID 1171); details: A549 viability, higher = more signal, called active from +8 up or from −8 down; further: test concentration not given here
Structure (SMILES),z-score [1],composite z-score [2],z-score [3],z-score [4],z-score [5],z-score [6],z-score [7],z-score [8],z-score [9],z-score [10],z-score [11],z-score [12],z-score [13],z-score [14],z-score [15],z-score [16],z-score [17],z-score [18],z-score [19],z-score [20]
[N-]=[N+]=NCc1ccccc1C[C@]1(C(=O)NCCN2CCOCC2)COC(c2ccc(OCCCO)cc2)=N1,0.581 (inactive),0.265,23.9 (active),10.2 (active),3.35 (inactive),2.09 (inactive),0.132,-0.379 (inactive),0.846 (inactive),0.109,1.18,-0.487,0.652,0.689,-0.699,2.24,0.498 (inactive),-0.218,-1.05,0.169 (inactive)
COc1ccc([Si](C)(C)[C@@H]2[C@@H](CC(=O)N3Cc4ccccc4C[C@H]3CO)O[C@]3(C(=O)N(Cc4cccc(N5CCCCC5=O)c4)c4ccccc43)[C@H]2C)cc1,-0.261 (inactive),-0.147,4.07 (inactive),1.27 (inactive),1.64 (inactive),0.867 (inactive),0.297,-1.63 (inactive),0.265 (inactive),0.805,-0.824,1.85,-1.27,-1.55,-3.36,-0.157,0.472 (inactive),-0.901,-0.398,-2.68 (inactive)
COCCCNC(=O)[C@@H]1c2ccccc2C(=O)N(Cc2cc(F)cc(C(F)(F)F)c2)[C@H]1c1ccc(CO)cc1,-0.0134 (inactive),-0.25,1.49 (inactive),0.35 (inactive),0.62 (inactive),0.0592 (inactive),-0.731,0.193 (inactive),0.401 (inactive),0.774,0.323,0.0853,0.463,0.575,-0.725,1.25,-0.82 (inactive),1.15,-0.33,0.301 (inactive)
COCCOC(=O)N1C(=O)[C@@]2(c3cc(C#Cc4ccc(OC)cc4)ccc31)[C@H](C(N)=O)[C@H]1C(=O)O[C@H](c3ccccc3)[C@H](c3ccccc3)N1[C@@H]2c1ccc(OCCO)cc1,0.79 (inactive),1.45,21.2 (active),5.69 (inactive),1.75 (inactive),1.95 (inactive),-0.0813,0.933 (inactive),-0.164 (inactive),1.86,-1.42,0.879,-0.656,-1.79,-2.31,-1.59,2.52 (inactive),-0.57,-1.39,0.676 (inactive)
COCC(=C=CC[C@@H](O)c1ccccc1OCCO)C[C@@H](O)c1ccccn1,-0.197 (inactive),0.235,8.59 (active),0.801 (inactive),0.502 (inactive),0.577 (inactive),-0.456,-0.459 (inactive),-1.04 (inactive),-1.31,0.0929,0.158,-0.0698,-0.591,0.211,-0.95,-0.99 (inactive),0.0537,-0.952,-0.709 (inactive)
CC(C)c1ccc(NN2C(C(O)c3cccs3)C=CC3C(=O)N(c4ccccc4)C(=O)C32)cc1 (stereo not given),-1.5 (inactive),0.498,3.11 (inactive),0.962 (inactive),0.566 (inactive),0.899 (inactive),-1.16,-1.11 (inactive),-3.51 (inactive),-2.9,-0.869,-0.986,-0.245,-0.639,-0.476,-2.91,-1.73 (inactive),0.183,0.491,-0.28 (inactive)
CC(C)C[C@H]1NC(=O)[C@H](C)NC(=O)[C@@]23C(=O)N[C@@H](Cc4ccccc4)C2[C@H](C)[C@@]2(C)O[C@H]2C3/C=C/C/C=C\CNC1=O (stereo not given in full),-1.07 (inactive),-0.774,2.71 (inactive),-0.169 (inactive),0.137 (inactive),0.11 (inactive),0.0246,-0.232 (inactive),0.83 (inactive),-0.234,-0.0541,0.392,-0.17,-0.36,-0.659,-0.482,-0.752 (inactive),-0.0616,1.34,-0.271 (inactive)
CC(C)(C)N1CC=CC23O[C@@H]4C=CCCOC(=O)C4[C@H]2C(=O)N(CCCO)[C@@H]3C1=O (stereo not given in full),0.471 (inactive),-0.289,0.595 (inactive),-1.01 (inactive),0.79 (inactive),-1.49 (inactive),0.682,-2.85 (inactive),-2.02 (inactive),-0.648,0.28,1.75,0.15,-0.685,-0.783,-1.26,0.514 (inactive),0.846,-0.0658,-1.22 (inactive)
COc1ccc([Si](C)(C)[C@@H]2[C@@H](CC(=O)N(CCO)Cc3ccccc3)O[C@]3(C(=O)N(Cc4ccc(N5CCOC5=O)cc4)c4ccccc43)[C@H]2C)cc1,-1.02 (inactive),-0.0891,8.87 (active),1.62 (inactive),-0.248 (inactive),0.821 (inactive),-0.16,0.566 (inactive),1.18 (inactive),3.4,-0.65,0.603,-1.94,-2.35,-4.21,-0.0678,1.19 (inactive),-1.01,-1.29,-1.61 (inactive)
